This note sets out measurements from PubChem BioAssay (NCI).

Where “and” joins values, the source holds several entries; their conditions need not be identical. Identical values can stand only once. This is part of a sample that, as a whole, favours compounds with a hit. Of some 79,000 tested, about 15% had one in any assay. Values without a mark were called inactive. Rule as the data show it: active = growth inhibition above about 70%; inactive = the rest.

The assay in a line: NCI Yeast Anticancer Drug Screen. Data for the mec2-1 strain (AID 157). The settings on record: S. cerevisiae mec2-1 strain, hits give high values; at 50.0 µM unless noted. The method in brief:
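Vehicle-treated cultures served as reference for growth inhibition of compound-exposed mec2-1 yeast.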
As to `CNC(=S)NCOCCOC(C)=O`, the growth inhibition is 22.1%.
In the case of `O=C(Cc1ccccc1)CC(CC(=O)Cc1ccccc1)c1ccccc1`, the growth inhibition was -16.7%.
For the molecule `O=CC(CO)C(C=O)n1ncc2ccccc21` (stereo not drawn), the growth inhibition was 7.7%.
As for `[CH3][Sn]([CH3])([S]P(=S)(c1ccccc1)c1ccccc1)[S]P(=S)(c1ccccc1)c1ccccc1`, the figure is 31.7%; as for `N=c1oc(-c2ccccc2)cc2ccccc12`, -9.4%.
As to `COc1cc(OC)c2c(c1)OC(c1cccnc1)C(c1ccccc1)C2=O` (stereo not drawn), the growth inhibition is -57.9%.
For `O=C1C=CC(=Nc2ccc3c(c2)-c2ccccc2C3)O1` the value was 21%; for `COC(=O)Nc1ccc(Cc2ccc(NC(=O)OC)cc2)cc1`, 7.35%.
For `Cc1nc(N(C)C)oc(=O)c1CCc1ccccc1` the value was 3.8%; for `CCN(CC)c1ccc(N=Nc2ccc(-c3nc4cccnc4o3)cc2)cc1`, -19.2%; for `CCCCCCCCCCCCCCCCCC(=O)CBr`, 9.9%.
For `C(=Nc1cccc2ccccc12)c1cccs1` the value was -4.85%.
As to `COC(=O)c1ccccc1-c1ccccc1C(=O)O`, the growth inhibition was -3.35%.
As for `C#CCOC(=O)Nc1ccccc1`, the figure is 12.7% and -1.2%.
Take `CC1=Nc2ccc([N+](=O)[O-])cc2C1(C)C`: the growth inhibition was 5.1%.
Take `CCOC(Cn1ccc[n+]1CC(=O)c1ccccc1)OCC`: the growth inhibition is -5.25%.
For `Cc1nc(C(N)=S)sc1C(=O)C/C(=N/N)C(=O)Nc1ccc(Cl)cc1` the value was -8.55%; for `Cc1nc(CO)c(-c2ccc([N+](=O)[O-])cc2)o1`, -4%.
